High-throughput results from PubChem BioAssay.
Luc counter: Counterscreen for Luciferase (Kinase-Glo TM) Inhibition. Potency, µM (titrated, usually from 38.3 µM), for the others: top-dose activity change, negative = inhibition, actives largely listed as inhibitors. Kinase-Glo luciferase, ATP luminescence, 8 min. Luciferin 4-monooxygenase (Photuris pensylvanica), Q27757. 0.28% of 200,000 active. AID 1379, 2008; also: % is scaled to controls: 0 for no effect and ±100 for the full control effect; nearly all actives have a fitted effect of over 60% in size
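Kinase-Glo luciferase light output from ATP and luciferin was measured with 10 uM ATP, within the enzyme's linear range. Buffer: 50 mM imidazole pH 7.2, 50 mM KCl, 7 mM MgCl2, 0.01% Tween 20, 0.05% BSA; luminescence read after 8 min at ambient temperature.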
FLuc counter: qHTS profiling assay for firefly luciferase inhibitor/activator using purifed enzyme and Km concentrations of substrates (counterscreen for miR-21 project) | Luciferin 4-monooxygenase (Photinus pyralis), P08659 | purified FLuc, Km substrates, luminescence inhibition | Potency, µM (titrated, usually from 57.5 µM), for inactives: at the highest dose activity change, negative = inhibition, usual class: inhibitors | 6.9% of 360,000 active | AID 588342, 2011;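 also: plate controls were vehicle for no effect and reference inhibitor for full effect; nearly all actives have a fitted effect of over 55% in size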
Target sequence (P08659 whole entry, looked up): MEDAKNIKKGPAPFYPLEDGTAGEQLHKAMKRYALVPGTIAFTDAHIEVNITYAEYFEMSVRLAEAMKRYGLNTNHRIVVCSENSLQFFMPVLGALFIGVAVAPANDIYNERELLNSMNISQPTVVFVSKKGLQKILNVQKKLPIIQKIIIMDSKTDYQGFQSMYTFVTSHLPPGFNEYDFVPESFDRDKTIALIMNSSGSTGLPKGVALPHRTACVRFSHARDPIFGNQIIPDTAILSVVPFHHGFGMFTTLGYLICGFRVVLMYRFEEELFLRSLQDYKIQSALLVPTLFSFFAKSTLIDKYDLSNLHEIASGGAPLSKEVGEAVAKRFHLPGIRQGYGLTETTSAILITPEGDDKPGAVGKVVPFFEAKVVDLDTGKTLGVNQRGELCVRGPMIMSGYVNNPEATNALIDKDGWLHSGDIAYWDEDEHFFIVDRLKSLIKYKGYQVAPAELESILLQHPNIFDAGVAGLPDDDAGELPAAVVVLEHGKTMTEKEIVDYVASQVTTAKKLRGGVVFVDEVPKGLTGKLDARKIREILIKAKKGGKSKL
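Purified P. pyralis luciferase (10nM final) with 10uM D-luciferin and 10uM ATP (Km levels) in 50mM Tris acetate pH 7.5, 10mM Mg acetate, 0.01% Tween-20, 0.05% BSA; qHTS 6-point titration, ~60 µM downward; luminescence read.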
SMN2 splice up: qHTS Assay for Enhancers of SMN2 Splice Variant Expression; HEK293 SMN2-luciferase splicing reporter, luminescence, 30-36 h; Potency, µM (titrated, usually from 46.1 µM), for the others: at the top dose activity change, positive = activation, usual class: activators; 2.8% of 210,000 active; AID 1458, 2008; also: % of control where 0% means no effect; nearly all actives have a fitted effect of over 55% in size
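HEK293 cells carry an SMN2 minigene-luciferase reporter in which exon 7 inclusion puts luciferase in frame. Cells were seeded at 2000 cells/well, attached for 10-12 hours, then exposed to compounds for 30-36 hours at 37C before ONE-Glo luminescence.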
NPC1 prom act: qHTS Assay for NPC1 Promoter Activators. Huh7 NPC1 promoter luciferase reporter, 24 h. Potency, µM (top dose mostly 9.22 µM), for the others: at the top dose activation, usual class: activators. 2.4% of 320,000 active; also: % of control where 0% means no effect; nearly all actives have a fitted effect of over 60% in size
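Huh7 reporter cells (NPC1 promoter driving luciferase) are dosed with compound for 24 h at 37 °C, 5% CO2; luciferase detection reagent is then added and luminescence measured after 10 min at ambient temperature.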
Rab9 prom act: qHTS Assay for Rab9 Promoter Activators; Huh7 Rab9 promoter-luciferase reporter, luminescence, 24 h; 2.8% of 320,000 active; Potency, µM (doses to about 9.22 µM), without a hit: at the top dose activation, negative = inhibition, hits mostly activators; AID 485297, 2010; also: % of control where 0% means no effect; nearly all actives have a fitted effect of over 60% in size
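Luminescence read-out: Huh7 cells stably expressing Rab9-luciferase, treated 24 h with compound at 37 °C, then lysed with luciferase reagent for 10 min at ambient before reading.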
ELG1 genotox: qHTS screen for small molecules that induce genotoxicity in human embryonic kidney (HEK293T) cells expressing luciferase-tagged ELG1 | Potency, µM (top dose mostly 46 µM), for the others: at the highest dose activity change, positive = activation, hits mostly activators | HEK293T ELG1-luciferase reporter, luminescence, 16 h | AID 504466, 2011 | 1.3% of 330,000 active; also: % of control where 0% means no effect; nearly all actives have a fitted effect of over 60% in size
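Quantitative HTS format in 1536-well plates. HEK293T ELG1-luciferase reporter cells receive test compound and are incubated 16 hr at 37 °C, 5% CO2; ONE-Glo added, 30 min room temperature, then luminescence read.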
* hit, by the source's call; u = inconclusive; x = no result given; [ ] = another dose, or the depositor's remark. This is a sample that favours compounds with a hit; in the whole collection about 7.3% have one here. Calls follow the shape of the dose curve; as a rule, active = well fitted curve in the direction sought with a large enough effect; inconclusive = small, poorly fitted or top-dose-only effect, or another doubt; inactive = no such curve, though single readings can be large; an effect the other way counts as inactive or inconclusive. Potency is read from the fitted curve at half-maximal effect.

SMILES	Luc counter	FLuc counter	SMN2 splice up	NPC1 prom act	Rab9 prom act	ELG1 genotox
Cc1ccc(C)c(OCc2cc(C(=O)N3CC[C@H](O)C3)no2)c1	x	12µM*	x	30%	2.5µM*	u
CC(C)=NN/C(N)=N/C(=S)Nc1ccc(C)cc1	-1%	4.8µM*	17%	2%	22%	u
O=C(Nc1cccc(Cl)c1)c1cnc2sc(N3CCCC3)nn2c1=O	x	-1%	x	x	x	x
Cc1ccc(-n2c(=O)c3c4c(sc3n(CC(=O)Nc3ccccc3C)c2=O)CCCCC4)cc1C	x	-5%	12%	x	x	x
COc1ccccc1N1CCN(/N=C/c2ccc(Cl)c([N+](=O)[O-])c2)CC1	x	15µM*	x	28%	24%	u
CC(=O)c1ccc(-c2nnc(CCC(=O)N3CCCC(C(=O)CC(C)C)C3)o2)s1 (stereo not drawn)	x	19µM*	x	4.5µM*	3.5µM*	u
CC1(C)N=C(N)N=C(N)N1c1cccc(CSc2ccccc2)c1	-4%[7.66 µM]	x	-22%[9.22 µM]	x	x	x
S=c1nc2ccccc2c2nc(-c3ccccc3Cl)[nH]n12	x	u	x	16%	27%	-4%
CC(=O)Nc1ccc(NC(=O)CSc2nnc(-c3cc(C)[nH]n3)n2N)cc1	x	-12%	x	-13%	-1%	0%
c1ccc2c(-c3nc(-c4ccncc4)no3)cccc2c1	3%	11µM*	u	u	u	u
CCc1ccc(CNC(=O)COc2cc(=O)n(CC)c3ccccc23)cc1	x	-8%	u	x	x	x
O=c1c2c3c(sc2n(Cc2cc(=O)n4ccccc4n2)c(=O)n1-c1ccccc1)CCC3	x	0%	-2%	x	x	x
COc1ccc(/C=N/NC(=O)c2nc(-c3ccccc3)cc(-c3ccccc3)n2)cc1	-2%	2.7µM*	-32%	1%	3%	1%
Cc1ccc2oc(-c3cccc(NC(=O)Cc4cccs4)c3)nc2c1	-4%	-11%	4%	12%	27%	9%
CCn1c(C)csc1=NC(=O)c1ccccc1O	-14%	13µM*	-9%	2.8µM*	2.8µM*	u
CCN(CC)CCn1c2ccccc2c2nc3ccccc3nc21	x	21µM*	x	u	u	u
COc1ccc(C(=O)Nc2nnc(SCc3cc(=O)n4cccc(C)c4n3)s2)cc1	x	-1%	x	x	x	x
O=C(/C=C\Nc1ccc2c(c1)OCO2)c1ccccn1	14µM*	0.076µM*	-62%	u	u	u
COc1ccc(C(=O)Nc2cccc(C(=O)N/N=C/c3ccc(OC)cc3OC)c2)cc1	x	1.9µM*	x	u	4µM*	1%
O=C(N/N=C/c1ccc2cccnc2c1)c1ccco1	x	6µM*	x	1.4µM*	0.89µM*	2.1µM*
CCOC(=O)c1c(C)oc2c(Cl)cc(NS(=O)(=O)c3ccc(Cl)c(C)c3)cc12	x	u	27%	x	x	x
O=C(/C=C/c1ccccc1)N1CCN(Cc2cc(=O)n3nc(-c4ccccc4)sc3n2)CC1	x	4%	x	x	x	x
Cc1ccc(S(=O)(=O)N2CCC(C(=O)Nc3nnc(-c4ccco4)s3)CC2)cc1	24%	1%	28%	-1%	0%	-3%
COc1cccc(-n2c(=O)c3c(C)c(C)sc3n(Cc3ccccc3C#N)c2=O)c1	x	2%	4%	x	x	x
COc1ccc(NC(=O)CN2CCCN(S(=O)(=O)c3ccc(Br)cc3)CC2)c(OC)c1	x	-8%	-28%	x	x	x
SMILES	Luc counter	FLuc counter	SMN2 splice up	NPC1 prom act	Rab9 prom act	ELG1 genotox
COc1ccccc1N1CCN(C(=O)c2cc3c(s2)CCC3)CC1	0%	-3%	-15%	1%	0%	-2%
Cc1ccc(-c2nc3cc(C(C)C)ccc3o2)cc1NC(=O)c1cc2ccccc2o1	x	2.4µM*	-8%	x	x	x
CC(=O)Nc1ccc(/C=N/NC(=O)c2cc3cc(C)ccc3nc2C)cc1	9%	6µM*	-22%	11%	17%	u
Cc1ccc(S(=O)(=O)OC2CCN(C)CC2)cc1	-2%[7.66 µM]	x	2%[9.22 µM]	x	x	x
O=C(Nc1ccncc1)c1cc(-c2cccc(Br)c2)nc2ccccc12	x	-27%	x	3%	-7%	-18%
CCN1CCN(C(=O)c2ccc(-c3nc4ccccc4s3)s2)CC1	-6%	u	11µM*	u	2.2µM*	14%
COc1ccc(N=Cc2ccc[nH]2)cc1	-5%	9.5µM*	6%	2%	-4%	18%
CN(C)/C=C/C(=O)c1cnc(-c2ccccn2)s1	-5%	u	11µM*	3.2µM*	1.6µM*	25%
Cc1cc(Br)ccc1NC(=O)COc1cc(=O)n(C)c2ccccc12	x	-14%	4%	x	x	x
CCOc1ccc(CNC(=O)C2CCN(S(=O)(=O)c3cn(C)cn3)CC2)cc1	x	0%	x	x	x	x
O=C(COc1ccc(Cl)cc1[N+](=O)[O-])N/N=C/c1cccs1	4%	u	-3%	-2%	0%	0%
O=C(NC1CC(=O)N(c2cccc(F)c2)C1)c1ccc(S(=O)(=O)N2CCCC2)cc1 (stereo not drawn)	x	-7%	x	x	x	x
CCCn1cnc2cc(NCc3ccccc3OCC)ccc21	x	-19%	-9%	x	x	x
O=C(Cc1ccc(Cl)cc1)Nc1ccccn1	x	1%	x	14%	12%	-1%
COc1cc(-c2nc(Cn3nnc(C(=O)Nc4ccccc4C)c3C)c(C)o2)cc(OC)c1OC	x	5%	10%	x	x	x
CCN(CC)c1ccc(NC(=O)C2CCCN(S(=O)(=O)c3ccc4c(c3)oc(=O)n4C)C2)c(C)c1 (stereo not drawn)	x	-11%	-3%	x	x	x
CCOC(=O)c1cc(-c2ccc(OC(F)F)cc2)nc2nc(SC)[nH]c(=O)c12	x	6µM*	x	1%	-4%	-4%
CCOC(=O)N/N=C/c1ccccc1OCc1ccc(Cl)cc1	-1%	15µM*	27%	-2%	-5%	2%
O=C(c1ccccc1)c1nnc(-c2ccncc2)o1	u	9.5µM*	5%	-3%	2%	1%
Cc1nn(-c2ccc(N3CCCCC3)nn2)c(C)c1CCC(=O)Nc1cc(F)ccc1F	x	4.8µM*	x	u	u	3%
CCOc1ccccc1CNCc1cccn1-c1nnc(N2CCN(c3ccccc3)CC2)s1	x	-2%	x	x	x	x
CC1CCN(c2nn3c(=O)c(C(=O)NCCc4ccccc4)cnc3s2)CC1	x	2%	x	x	x	x
N#CC(=C(/N)Sc1ccccc1N)/C(C#N)=C(\N)Sc1ccccc1N	x	x	-34%	x	x	x
COc1ccc(OC)c(CCNC(=O)c2nc(-c3ccc(Cl)cc3)n3c2CCCCC3)c1	x	-6%	x	x	x	x
